Drawing on PubChem BioAssay (NCATS), this text covers Potency for nine compounds.

Results filed as inconclusive are left out. Activity calls are given as the source filed them. Calls come from the whole dose curve; as a rule, active = well fitted inhibition curve with a large enough effect; inconclusive = small, poorly fitted or top-dose-only effect; inactive = flat fitted curve, though single readings scatter.
Potency is the fitted concentration of half-maximal effect.

Sequence of Ubiquitin carboxyl-terminal hydrolase 2 (Homo sapiens) (O75604 whole entry, looked up): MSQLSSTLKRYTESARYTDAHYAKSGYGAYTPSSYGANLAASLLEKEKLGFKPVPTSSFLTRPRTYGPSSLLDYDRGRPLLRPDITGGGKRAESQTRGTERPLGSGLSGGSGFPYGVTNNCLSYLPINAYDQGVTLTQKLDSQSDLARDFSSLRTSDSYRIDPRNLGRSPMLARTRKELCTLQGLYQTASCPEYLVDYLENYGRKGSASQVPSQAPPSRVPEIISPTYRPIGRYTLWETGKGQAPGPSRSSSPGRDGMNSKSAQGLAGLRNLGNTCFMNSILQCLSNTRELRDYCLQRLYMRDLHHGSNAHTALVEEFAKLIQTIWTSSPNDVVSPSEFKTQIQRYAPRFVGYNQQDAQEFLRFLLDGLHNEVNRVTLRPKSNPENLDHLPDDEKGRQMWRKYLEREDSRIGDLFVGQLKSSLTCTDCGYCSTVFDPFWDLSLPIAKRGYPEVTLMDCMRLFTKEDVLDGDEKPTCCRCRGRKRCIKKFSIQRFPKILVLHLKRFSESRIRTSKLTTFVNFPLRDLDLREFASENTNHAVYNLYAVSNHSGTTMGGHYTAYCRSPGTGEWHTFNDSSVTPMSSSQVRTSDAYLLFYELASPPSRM

The target in this test is Ubiquitin carboxyl-terminal hydrolase 2 (Homo sapiens) (UniProt O75604). Briefly: qHTS for Inhibitors of Ubiquitin-specific Protease USP2a Using CHOP2 as the Reporter: K484 Substrate (AID 652173).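 Note: cleavage of internally quenched K48 di-ubiquitin substrate measured as rising fluorescence over time; nearly all actives have a fitted effect of over 70% in size.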 The following applies: USP2 cleavage of DiUb K48 IQF substrate, fluorescence; series mostly up to 57.5 µM. In a few lines:
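Kinetic fluorescence (Ex 525/Em 598) tracked cleavage of an internally quenched K48 di-ubiquitin substrate, added as a 100 nM solution. The enzyme was added as a 5 nM USP2 solution before compound pinning, with no-enzyme controls. Buffer: Tris pH 8, beta-mercaptoethanol, CHAPS.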
In general terms: In qHTS, concentration-response curves come from the screen itself.
As to `O=S(=O)(Nc1nccs1)c1ccc(Nc2nc(-c3ccc(Cl)c(Cl)c3)cs2)cc1`, the Potency is 27.3 µM (active).
Under `N#Cc1cnc(N[S+](=O)([O-])c2ccc(Nc3nc(-c4ccccc4)cs3)cc2)s1` stands “inactive”; under `CCN(CC)C(=O)C1CCC(C(=O)Nc2ccc([S+](=O)([O-])Nc3nccs3)cc2)CC1` (centres undefined), “inactive”.
With `CCC(=O)OC1CCC(C(=O)Nc2ccc([S+](=O)([O-])Nc3nccs3)cc2)CC1` (centres undefined) the entry was “inactive”; with `Nc1ccc(S(=O)(=O)Nc2cnccc2C(=O)Nc2nc(-c3ccccc3)cs2)cc1`, 17.2 µM (active).
Under `Cn1cnc(S(=O)(=O)Nc2cnccc2C(=O)Nc2nc(-c3ccccc3)cs2)c1` stands 19.3 µM (active); under `Nc1cccc(S(=O)(=O)Nc2cnccc2C(=O)Nc2nc(-c3ccccc3)cs2)c1`, 13.7 µM (active).
As for `Cc1ccc(S(=O)(=O)Nc2cc([N+](=O)[O-])ccc2C(=O)Nc2nc(-c3ccccc3)cs2)cc1`, the Potency was 0.968 µM (active).
Under `CC(C)(C)NC(=O)N1CCC(C(=O)Nc2ccc([S+](=O)([O-])Nc3nccs3)cc2)CC1` stands “inactive”.
